This note sets out measurements from PubChem BioAssay (Tox21).

Inconclusive results are not listed. Values without a mark were called inactive. The source made the active and inactive calls. Unless noted, calls come from the whole dose curve; as a rule, active = well fitted curve in the direction sought with a large enough effect in the repeat runs; inconclusive = weak or mixed curves; inactive = no such curve, though single readings can be large; an effect the other way counts as inactive or inconclusive.

The nature of assay [1]: qHTS assay to identify small molecule antagonists of the vitamin D receptor (VDR) signaling pathway - cell viability counter screen (AID 743225). Note: % is set by controls: 0 for no effect and ±100 for the full control effect; nearly all actives have a fitted effect of over 50% in size. The method, boiled down:
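Cytotoxicity toward the VDR-bla HEK 293T line was scored by ATP-based CellTiter-Glo luminescence, read in the wells already used for the beta-lactamase readout after 16 h compound treatment under 3 nM 1-alpha,25-dihydroxyvitamin D3 stimulation.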

A short description of assay [2]: qHTS assay to identify small molecule agonists of the NFkB signaling pathway - cell viability counter screen (AID 1159515; calls by dose curve; note: series mostly up to about 61 µM; % is set by controls: 0 for no effect and ±100 for the full control effect; nearly all actives have a fitted effect of over 55% in size). The method, boiled down: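 Luminescence from CellTiter-Glo (30 min, room temperature) gives viability, measured in the same wells as the beta-lactamase reporter read. Cells were NFkB-bla ME-180, 2,000 per well, treated 5 hr with compounds.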

Assay [3] can be described thus: qHTS assay to identify small molecule agonists of the endoplasmic reticulum stress response signaling pathway (AID 1159516; active = well fitted activation curve with a large enough effect in the signal ratio in the repeat runs, not every such curve was filed as active; the % refers to the signal ratio; note: % is set by controls: 0 for no effect and ±100 for the full control effect). The method, boiled down: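 Read-out is beta-lactamase cleavage of a FRET substrate (405 nm excitation; 460 and 530 nm emissions) in ESRE-bla HeLa cells after a 5 hr compound exposure at 37 C. Substrate incubation ran 2 hr at room temperature.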

Assay [4] in a line: qHTS assay to identify small molecule agonists of the endoplasmic reticulum stress response signaling pathway - cell viability counter screen (AID 1159517; calls by dose curve;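 note: HeLa cells carrying an ER stress response element beta-lactamase reporter; series mostly up to about 61 µM; % is set by controls: 0 for no effect and ±100 for the full control effect; nearly all actives have a fitted effect of over 50% in size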). The method, boiled down:
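Counter-screen wells were identical to the reporter wells. Cells were plated at 1,500 per well and dosed for 5 hr, then read for luminescence 30 min after CellTiter-Glo addition.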

Assay [5] in a line: qHTS assay to identify small molecule antagonists of the retinoid-related orphan receptor gamma (ROR-gamma) signaling pathway - cell viability counter screen (AID 1159520). Note: % is set by controls: 0 for no effect and ±100 for the full control effect; nearly all actives have a fitted effect of over 50% in size. In outline: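 Tet-on ROR gamma CHO cells were given compounds for 2 hr, then doxycycline hyclate at 1 uM final, and incubated 16 hr at 37 C. Viability was measured as ATP content by CellTiter-Glo luminescence.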

The target in assay [6] is Nuclear receptor ROR-gamma (Homo sapiens) (UniProt P51449). Put plainly: qHTS assay to identify small molecule antagonists of the retinoid-related orphan receptor gamma (ROR-gamma) signaling pathway (AID 1159521;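 note: CHO cells with doxycycline inducible ROR-gamma driving an RORE luciferase reporter; top concentration of the series differs between compounds; % is set by controls: 0 for no effect and ±100 for the full control effect; nearly all actives have a fitted effect of over 50% in size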). In outline: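 Readout: ONE-Glo luciferase luminescence, 30 min at room temperature. System: Tet-on RORγ CHO, RORE-LUC. Sequence: compound 2 h, doxycycline 1 uM final, 16 h at 37 C.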

Assay [7] is described as follows: qHTS assay to identify small molecule agonists of the AP-1 signaling pathway - cell viability counter screen (AID 1159525; calls by dose curve; note: nearly all actives have a fitted effect of over 55% in size). The method, boiled down: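 AP-1-bla ME-180 cells in Opti-MEM with 0.5% dialyzed FBS, compound exposure 5 h at 37 C in 15-point titration. Viability read in the same wells as ATP content by CellTiter-Glo luminescence, normalised to tetra-n-octylammonium bromide and DMSO controls.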

Assay [8] is described as follows: qHTS assay to identify small molecule agonists of the AP-1 signaling pathway (AID 1159526; calls by dose curve; note: % is set by controls: 0 for no effect and ±100 for the full control effect).
The target in assay [9] is Retinoic acid receptor RXR-alpha (Homo sapiens) (UniProt P19793). Put plainly: qHTS assay to identify small molecule agonists of the RXR signaling pathway (AID 1159527; calls by dose curve; note: nearly all actives have a fitted effect of over 35% in size; note: potency is the fitted concentration of half-maximal effect; for activation: % is set by controls: 0 for no effect and ±100 for the full control effect). In outline: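 Reporter activation is measured as beta-lactamase activity via FRET substrate cleavage (emission 460/530 nm) in HEK 293T cells expressing an RXR-alpha-driven bla construct, following 16 hr compound exposure at 37 C.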

Assay [10] in a line: qHTS assay to identify small molecule agonists of the RXR signaling pathway - cell viability counter screen (AID 1159529). In outline:
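Tox21 10K compounds were tested for cytotoxicity against GeneBLAzer RXR-alpha HEK 293T cells grown in 2% charcoal-stripped FBS. Exposure lasted 16 hr at 37 C, 5% CO2; viability read by CellTiter-Glo luminescence.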

The nature of assay [11]: qHTS assay to identify small molecule antagonists of the retinoid acid receptor (RAR) signaling pathway - cell viability counter screen (AID 1159551). Note: % is set by controls: 0 for no effect and ±100 for the full control effect; nearly all actives have a fitted effect of over 35% in size. In outline:
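Luminescent ATP quantitation (CellTiter-Glo) gave cell viability in C3RL4 cells exposed to test chemicals for 6 h at 37 C alongside 1 uM final retinol.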

Assay [12] can be described thus: qHTS assay to identify small molecule antagonists of the retinoic acid receptor (RAR) signaling pathway (AID 1159552). The method, boiled down: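 Overnight-plated C3RL4 reporter cells get compound, then retinol to 1 uM final; plates sit 6 hr at 37 C, 5% CO2. A luciferase reagent is added and light output recorded after 30 min at room temperature.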
The nature of assay [13]: qHTS assay to identify small molecule antagonists of the estrogen related receptor (ERR) signaling pathway from Tox21 library - cell viability counter screen (AID 1224834). Note: % is set by controls: 0 for no effect and ±100 for the full control effect; nearly all actives have a fitted effect of over 30% in size. The method, boiled down:
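Fluorescence from CellTiter-Fluor gives the viability read-out, taken 30 min after reagent addition. Before that, ERR cells seeded 6 h earlier were incubated with compounds for 17.5 h at 37 C.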

The target in assay [14] is Luciferin 4-monooxygenase (Photinus pyralis) (UniProt P08659). Put plainly: qHTS assay to identify small molecule inhibitors of firefly luciferase (AID 1224835). Note: series mostly up to about 120 µM; % is set by controls: 0 for no effect and ±100 for the full control effect; nearly all actives have a fitted effect of over 25% in size. In outline: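 Biochemical qHTS: compounds run as interplate titrations against purified firefly enzyme, with D-luciferin and ATP each at its KM concentration. Light output recorded by CCD imaging.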
A short description of assay [15]: qHTS assay to identify small molecule agonists of the constitutive androstane receptor (CAR) signaling pathway - cell viability counter screen (AID 1224836). Note: series mostly up to about 92 µM; % is set by controls: 0 for no effect and ±100 for the full control effect; nearly all actives have a fitted effect of over 45% in size. The method, boiled down:
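Fluorescence from CellTiter-Fluor indicates live cells after 23 h exposure. The human hepatoma line expresses hCAR and a CYP2B6-2.2kb reporter. Incubation medium contains 0.75 uM PK11195 (final).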

Assay [16] is described as follows: qHTS assay to identify small molecule antagonists of the constitutive androstane receptor (CAR) signaling pathway - cell viability counter screen (AID 1224837). Note: series mostly up to about 92 µM; % is set by controls: 0 for no effect and ±100 for the full control effect; nearly all actives have a fitted effect of over 45% in size. In outline:
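HepG2-CYP2B6-hCAR cells, 2500/well, 4 hr pre-incubation; compound titration, 15 conc.; CITCO 50 nM final; 23 hr, 37 C/5% CO2; CellTiter-Fluor, fluorescence intensity.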

A short description of assay [17]: qHTS assay to identify small molecule antagonists of the estrogen related receptor signaling pathway with the pleiotropic PPARgamma coactivator (PGC) from Tox21 10K library - cell viability counter screen (AID 1224840; active = well fitted cell-killing curve with a large enough effect in the repeat runs, not every such curve was filed as active; note: % is set by controls: 0 for no effect and ±100 for the full control effect; nearly all actives have a fitted effect of over 40% in size). The method, boiled down: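 PGC/ERR cells, 2,000/well; 6 h pre-incubation 37 C/5% CO2; cpd in DMSO via pin tool; 17.5 h 37 C; CellTiter-Fluor, 30 min; fluorescence.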

A short description of assay [18]: qHTS assay to identify small molecule agonists of the retinoic acid receptor (RAR) signaling pathway (AID 1159553). Note: % is set by controls: 0 for no effect and ±100 for the full control effect. The method, boiled down: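 Luminescence from a RARE-driven luciferase reporter in C3RL4 cells served as the read-out, measured after 30 min with detection reagent at room temperature. Compounds in DMSO were applied for 6 hr at 37 C following overnight seeding.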

The target in assay [19] is Nuclear receptor subfamily 1 group I member 3 (Homo sapiens) (UniProt Q14994). Kind of assay: qHTS assay to identify small molecule antagonists of the constitutive androstane receptor (CAR) signaling pathway (AID 1224838).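 Note: HepG2 cells stably expressing hCAR with CYP2B6 luciferase reporter stimulated by CITCO; % is set by controls: 0 for no effect and ±100 for the full control effect; nearly all actives have a fitted effect of over 40% in size.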 In outline: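 HepG2-CYP2B6-hCAR cells; 4 h pre-incubation; cpd (15 conc) + CITCO 50 nM final; 24 h, 37 C/5% CO2; ONE-Glo, luminescence.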
Assay [20] has the same target. Kind of assay: qHTS assay to identify small molecule agonists of the constitutive androstane receptor (CAR) signaling pathway (AID 1224839).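 Note: HepG2 cells stably carrying human CAR and a CYP2B6 luciferase reporter; series mostly up to about 92 µM; % is set by controls: 0 for no effect and ±100 for the full control effect; nearly all actives have a fitted effect of over 15% in size.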 The method, boiled down: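 Stable hCAR/CYP2B6-2.2kb HepG2 line in DMEM with 10% FBS; compounds (15 concentrations) and 0.75 uM PK11195 final, 24 h at 37 C/5% CO2, then ONE-Glo luminescence after 30 min.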

Nuclear receptor subfamily 1 group I member 3 (Homo sapiens), sequence (Q14994 whole entry, looked up): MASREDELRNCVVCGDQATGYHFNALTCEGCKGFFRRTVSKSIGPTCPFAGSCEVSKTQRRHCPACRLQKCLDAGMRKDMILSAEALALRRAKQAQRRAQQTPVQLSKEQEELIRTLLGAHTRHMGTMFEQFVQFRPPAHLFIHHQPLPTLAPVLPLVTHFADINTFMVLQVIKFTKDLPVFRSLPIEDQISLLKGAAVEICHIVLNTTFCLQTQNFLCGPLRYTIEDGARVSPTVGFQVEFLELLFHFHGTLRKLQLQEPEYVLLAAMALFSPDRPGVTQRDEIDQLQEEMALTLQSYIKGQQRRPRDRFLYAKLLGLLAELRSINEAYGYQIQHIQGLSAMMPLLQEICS
Retinoic acid receptor RXR-alpha (Homo sapiens), sequence (P19793 whole entry, looked up): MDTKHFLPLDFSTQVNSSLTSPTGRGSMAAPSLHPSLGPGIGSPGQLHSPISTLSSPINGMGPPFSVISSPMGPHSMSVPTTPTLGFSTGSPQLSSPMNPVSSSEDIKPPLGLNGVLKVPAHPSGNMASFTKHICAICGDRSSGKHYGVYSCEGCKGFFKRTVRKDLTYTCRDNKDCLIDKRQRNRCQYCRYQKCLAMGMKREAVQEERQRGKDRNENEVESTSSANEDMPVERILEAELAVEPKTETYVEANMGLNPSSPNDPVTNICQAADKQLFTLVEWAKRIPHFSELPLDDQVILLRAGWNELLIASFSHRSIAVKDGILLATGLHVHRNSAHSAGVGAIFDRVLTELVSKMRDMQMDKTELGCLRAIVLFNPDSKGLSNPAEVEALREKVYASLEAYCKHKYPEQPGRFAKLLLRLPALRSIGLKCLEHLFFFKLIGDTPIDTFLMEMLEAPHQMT
Luciferin 4-monooxygenase (Photinus pyralis), sequence (P08659 whole entry, looked up): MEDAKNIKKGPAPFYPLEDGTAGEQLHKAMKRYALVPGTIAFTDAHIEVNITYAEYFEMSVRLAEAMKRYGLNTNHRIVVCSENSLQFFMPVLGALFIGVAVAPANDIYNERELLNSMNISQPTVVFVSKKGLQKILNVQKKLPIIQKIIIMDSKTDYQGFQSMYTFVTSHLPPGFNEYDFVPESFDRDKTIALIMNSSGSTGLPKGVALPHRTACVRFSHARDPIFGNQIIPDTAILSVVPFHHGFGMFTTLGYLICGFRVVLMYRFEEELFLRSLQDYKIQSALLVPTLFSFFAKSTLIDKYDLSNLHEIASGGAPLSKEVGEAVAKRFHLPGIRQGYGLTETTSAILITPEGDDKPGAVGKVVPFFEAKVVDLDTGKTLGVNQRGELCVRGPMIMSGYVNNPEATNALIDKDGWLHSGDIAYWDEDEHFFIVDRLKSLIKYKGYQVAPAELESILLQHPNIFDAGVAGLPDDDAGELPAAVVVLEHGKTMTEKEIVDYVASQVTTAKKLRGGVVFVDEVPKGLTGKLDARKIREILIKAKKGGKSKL

For `O=C(O)CCCCCCCCCC(=O)O`, the call in [1], in assay [2], in assay [4], in assay [5], in assay [6] and in assay [7] was inactive. Besides, the result in [11], in assay [12], in assay [13], in [15], in assay [16] and in assay [17] was inactive. The Potency result in assay [3], in [8], in assay [9], in [10] and in assay [14] was “inactive” each time.

Consider `CCC(C)(C)C`, for which the result in assay [2], in assay [4], in assay [5], in assay [6], in [7] and in assay [11] was inactive. Besides, the outcome in [13], in assay [15], in [16] and in assay [17] was inactive. In addition, the Potency entry in assay [3], in [8], in [9], in assay [10], in assay [18] and in assay [14] was “inactive” throughout.

As to `CC(=O)OC/C=C(/C)CCC=C(C)C`, the call in assay [1], in assay [2], in assay [4], in assay [5], in assay [6] and in assay [7] was inactive. In addition, the outcome in [11], in assay [13], in assay [15], in [16], in assay [19] and in assay [17] was inactive. For the same molecule, the Potency entry in assay [3], in assay [8], in assay [9], in [10], in assay [18] and in [14] was “inactive” throughout. In assay [20], the Potency result was “inactive”.

On to `N=C(N)N1CCc2ccccc2C1`, for which, in [2], the activity, negative = cytotoxic was 6.23% [at 6.95 µM]. Moreover, the activation was 1.42% [at 6.95 µM] in assay [3], -0.863% [at 6.97 µM] in assay [8], 5.64% [at 6.98 µM] in [9] and -0.224% [at 8.36 µM] in assay [18]. Besides, the activity change, negative = cytotoxicity is 3.62% [at 6.95 µM] in assay [4], 2.64% [at 6.97 µM] in assay [10], -0.951% [at 8.39 µM] in [11] and 1.11% [at 8.39 µM] in assay [16]. The activity, negative = cytotoxicity in [5] was 7.51% [at 8.39 µM]. For the same molecule, the activity change, negative = inhibition in assay [6] is -0.777% [at 8.39 µM]; in assay [14], -2.87% [at 10.5 µM]. The viability change, negative = cytotoxic is 6.37% [at 6.97 µM] in assay [7], 2.84% [at 8.39 µM] in assay [13], -1.33% [at 8.39 µM] in assay [15] and -0.866% [at 8.39 µM] in assay [17].

Consider `O=C(OOC(=O)c1ccccc1)c1ccccc1`, for which the call in assay [1], in [2], in [4], in assay [5], in [6] and in assay [7] was inactive. The molecule was called inactive in assay [11], in assay [15], in assay [16] and in assay [17]. The Potency entry in assay [3], in [8], in assay [9], in assay [10], in [18] and in [14] was “inactive” throughout.

Take `CCCCCCC(O)CO` (centres undefined): the molecule was called inactive in assay [2], in assay [4], in [5], in assay [6], in [7] and in assay [11]. Further, the outcome in assay [12], in [15], in [16], in assay [19] and in assay [17] was inactive. Besides, the Potency entry in [3], in assay [8], in [10], in assay [14] and in [20] was “inactive” in each case. Moreover, in [9], the Potency was 12.3 µM (active).

On to `CC(=O)c1ccc(O)c(C(N)=O)c1`, for which the call in [1], in [2], in assay [4], in [5], in [6] and in assay [7] was inactive. In addition, the molecule was called inactive in assay [11], in assay [13], in [15], in assay [16] and in assay [17]. In addition, the Potency entry in [3], in assay [8], in assay [9], in assay [10], in [18] and in assay [14] was “inactive” throughout.

For `C[n+]1ccccc1/C=N/O`, the result in [2], in assay [4], in [5], in assay [6], in assay [7] and in assay [11] was inactive. In addition, the molecule was called inactive in [12], in assay [15], in assay [16], in assay [19] and in assay [17]. In addition, the Potency entry in assay [3], in assay [8], in assay [9], in assay [10] and in [14] was “inactive” in each case.
